Measured values reported in PubChem BioAssay AID2384 (Southern Research Specialized Biocontainment Screening …, 2010).
Hit rate of the full screen: of about 2,300 compounds, about 1,100 (48%) were called active. The rule behind the calls is not given here. The set was probably picked from earlier hits. Some of the results follow. Potency and affinity values are given separately.

Test: inhibitors in S. typhi counter-screen strain, dose response, counter-screen for PhoP regulon inhibitor project, fluorescence, 4 h (AID 2384)
Details: S. typhi GFP reporter counter-screen; series mostly up to 150 µM; inhibition: at the top concentration

SMILES | inhibition
CS(=O)(=O)N1CC(C(=O)NC2CC2)Oc2ccc(Cl)cc21 (configuration not stated) | -21% (inactive)
CCOC(=O)C1=C(C)NC(SCC(N)=O)=C(C#N)C1c1ccncc1 (configuration not stated) | 4.95% (inactive)
Cc1ccc(SCc2[nH]nc3c2C(c2cccnc2)C(C#N)=C(N)O3)cc1 (configuration not stated) | 1.18% (inactive)
CN(CC(=O)NCc1ccncc1)S(=O)(=O)c1ccccc1 | -1.72% (inactive)
c1ccc2c(c1)nc(N1CCOCC1)c1c3ccccc3[nH]c21 | -17.1% (inactive)
COCCNC(=S)N=Nc1c(O)[nH]c2ccc([N+](=O)[O-])cc12 | 1.83% (inactive)
Cc1cc(C)c(CSc2ncnc3nc[nH]c23)c(C)c1 | 4.91% (inactive)
O=C(c1ccco1)N1CCCN(Cc2nc(-c3ccc4c(c3)OCO4)no2)CC1 | -15.4% (inactive)
OCn1ncn(-c2ccccc2)c1=S | 7.87% (inactive)
CCN(CC)/C(N)=N/c1nc(C)cc(C)n1 | 19.2% (inactive)
Cc1cc(C)c2nc(/N=C(\N)NC(=O)c3ccccc3)nc(C)c2c1 | 2.46% (inactive)
COc1ccc(OC)c(NC(=O)CSc2nnc3ccc(-c4ccncc4)nn23)c1 | 9.2% (inactive)
O=c1ccn(CCc2c[nH]c3ccccc23)c2c1CCCC2 | -0.3% (inactive)
O=C(NCc1ccccc1)N[C@@H](Cc1c[nH]c2ccccc12)C(=O)O | 8.61% (inactive)
CN(C)C(=O)CC12CC3CC(C1)CC(CC(=O)N(C)C)(C3)C2 | 3.13% (inactive)
O=C(Cn1[nH]c(=O)c2ccccc2c1=O)Nc1ccc(-c2nnc3n2CCCCC3)cc1 | -15.2% (inactive)
Cc1cc(Cl)ccc1OCC(=O)Nc1nc(-c2cccnc2)cs1 | -11.5% (inactive)
CCOC(=O)C1CCCN(C/C(O)=C(\C#N)c2nc(-c3ccccc3)cs2)C1 (configuration not stated) | 8.93% (inactive)
O=C1C2C3C=CC(CC3)C2C(=O)N1/N=C/c1ccc(O)cc1 (configuration not stated) | -17.8% (inactive)
Cc1cccc(NC(=O)c2sc3nc(-c4ccccc4)cn3c2C)n1 | -13.9% (inactive)
O=C(Nc1ccc(N2CCOCC2)c(Cl)c1)c1ccc(-n2cnnc2)cc1 | -13.5% (inactive)
CCOC(=O)C1=C(C)NC(=O)NC1c1ccc(NC(C)=O)cc1 (configuration not stated) | -8.05% (inactive)
CSC1=NC2(C)CCCCC2C12C=CC(=O)C=C2 (configuration not stated) | -21.2% (inactive)
Nc1cncc(C(=O)O)c1 | -53% (inactive)

SMILES | inhibition
CC1CCCC(NC(=O)COC(=O)CCSc2ccccc2)C1C (configuration not stated) | 11.9% (inactive)
Cc1cccc(NC(=O)CSc2nc3c([nH]c4ccccc43)c(=O)n2C)c1 | -5.51% (inactive)
CC(C)OCCCn1c(=S)[nH]c2cc3c(cc2c1=O)OCO3 | -4.16% (inactive)
CCS(=O)(=O)N1CCC(C(=O)NCc2cc(OC)ccc2OC)CC1 | -21.9% (inactive)
CC(C)c1ccc(N(C(=O)C(F)(F)F)C(C(=O)NC2CCCCC2)c2ccncc2)cc1 (configuration not stated) | 9.6% (inactive)
COc1ccc(NC(=O)CCNS(=O)(=O)c2cccc3nonc23)cc1 | -8.45% (inactive)
COc1ccc(N2CCN(c3cc(C)c4ccc(O)cc4n3)CC2)cc1 | -1.1% (inactive)
N=c1ccccn1CC(O)COc1ccccc1 (configuration not stated) | -25.8% (inactive)
CSc1nc2cc(Oc3cccc(Cl)c3Cl)c(Cl)cc2[nH]1 | 37.1% (inactive)
Clc1ccc2nc(N3CCCCC3)[nH]c2c1 | 21.9% (inactive)
CC(=O)c1c(C)[nH]c(C(=O)CSc2nnc(-c3ccc(Cl)cc3)n2CC2CCCO2)c1C (configuration not stated) | -16.2% (inactive)
O=C(NC(O)C(=O)c1ccccc1)c1ccc(F)cc1 (configuration not stated) | -8% (inactive)
Clc1ccc2c(c1)c1cc(Cl)ccc1n2CN1CCOCC1 | 23.5% (inactive)
CC(C)C(NC(=O)c1ccc(Cl)cc1)C(=O)NCC1CCCO1 (configuration not stated) | -23.1% (inactive)
CC(=O)N(CCC1(c2ccc(C)cc2)CCOC(C(C)C)C1)Cc1ccco1 (configuration not stated) | 16.3% (inactive)
c1cc(N2CCCC2)ccc1C(c1nnnn1C1CCCCC1)N1CCOCC1 (configuration not stated) | -9.47% (inactive)
O=C(NC(=S)Nc1ccc(S(=O)(=O)Nc2nccs2)cc1)c1cccnc1 | -25.2% (inactive)
COc1nccnc1NS(=O)(=O)c1ccc(NC(=S)NC(=O)c2cccnc2)cc1 | -19.3% (inactive)
C=C(C)COc1ccc2c(C)c(CCC(=O)NC3CC3)c(=O)oc2c1 | 9.62% (inactive)
O=C1C(Cl)=C(NCc2cccnc2)C(=O)c2ccccc21 | -10.2% (inactive)
O=C(c1ccccc1)N1CCN(c2ccc([N+](=O)[O-])c(NCc3ccco3)c2)CC1 | 12.7% (inactive)
CCCC(=O)Nc1c2c(nn1-c1ccc(C)cc1C)CSC2 | -2.67% (inactive)
NC(N)=NC(N)=Nc1cccc2ccccc12 | 17.7% (inactive)
Cc1c(C(=O)O)oc2c3c(ccc12)OCCO3 | 37% (inactive)

SMILES | inhibition
Cc1ccnc(NS(=O)(=O)c2ccc(N=CC3=C(O)CC(C)(C)CC3=O)cc2)n1 | -5.31% (inactive)
N#Cc1nc(Cc2ccccc2)oc1NCCN1CCOCC1 | 5.87% (inactive)
N#Cc1nc(Cc2cccc3ccccc23)oc1NCCCN1CCOCC1 | 33.6% (inactive)
CCCNC(=O)COc1ncnc2sc(C)c(C)c12 | -23.9% (inactive)
COc1ccc(-n2cnc3c(sc4nc(N5CCOCC5)c5c(c43)CCCC5)c2=O)cc1 | -10.8% (inactive)
Cc1cc(=O)oc2c(CN(C)Cc3ccccc3)c(O)ccc12 | 8.32% (inactive)
CC(C)(C)NC(=O)c1ccc2c3c(cccc13)CC2 | 11.2% (inactive)
Cc1ccc(C(=O)N2C(=S)C(c3ccc(F)cc3)=NC23CCN(C)CC3)cc1 | 39.8% (inactive)
COC(=O)c1ccc(C)c(NC(=O)CN2C(=O)c3ccccc3S2(=O)=O)c1 | -9.18% (inactive)
CC(C)(C)Nc1nc(-c2ccccn2)nc2ccccc12 | 30.1% (inactive)
COC(=O)c1ccccc1NC(=O)CSc1ncn[nH]1 | 4.44% (inactive)
O=C1Nc2ccccc2C1=Nc1ccc(S(=O)(=O)Nc2nccs2)cc1 | -49.4% (inactive)
CCc1nc(C)ccc1OCC(=O)NCCCN(C)C | 16.7% (inactive)
Cc1ccc(-c2nc(C(=O)NCCCN(C)C)cc3c2[nH]c2ccccc23)cc1 | 32.1% (inactive)
Oc1ccc(C=Nc2ccc3ncccc3c2)c(O)c1 | 26.2% (inactive)
Cc1ccc(C2CC(=O)NC(SCCC(C)C)=C2C#N)cc1 (configuration not stated) | -19.8% (inactive)
C=CCN1C(=O)C(O)(CC(=O)c2c(C)n[nH]c2C)c2cc(Br)ccc21 (configuration not stated) | 7.21% (inactive)
Cc1cc[n+](CC(=O)c2ccc(NC(=O)c3ccccc3)cc2)cc1 | 29.7% (inactive)
CCc1ccc2c(c1)CCCN2C(=O)c1ccccc1C(=O)O | -19% (inactive)
COc1ccc2c(c1)cc1n2CCN=C1N | 23% (inactive)
COc1c(N2CCN(C(=S)NCc3ccccc3)C(C)C2)c(F)cc2c(=O)c(C(=O)O)cn(C3CC3)c12 (configuration not stated) | 20.9% (inactive)
CCCC(=O)c1c(NC)cc(C)oc1=O | 26.1% (inactive)
Cc1c(-c2ccccc2)[n+](=O)c2c(n1[O-])CCCC2 | 14.9% (inactive)
O=C(Nc1ccc(F)cc1)C1CCC(CNc2c(N3CCCCC3)c(=O)c2=O)CC1 (configuration not stated) | -9.7% (inactive)
